SARS PLpro yeast: blocks SARS-CoV papain-like protease in a yeast assay; S. cerevisiae expressing SARS-CoV PLpro, growth rescue; Potency, µM (series often up to 32.9 µM), for inactives: at the top dose activity, positive = growth rescue, actives largely listed as activators; hit rate 0.19% among 330,000; AID 485353; calls by dose curve; also: potency is read from the fitted curve at half-maximal effect; 0% is about no effect; nearly all actives have a fitted effect of over 55% in size
Shiga toxin inh: blocks Shiga toxin action in Vero cells. Vero cells, Shiga toxin protein synthesis inhibition reporter. inhibition, % at 38.7 µM. hit rate 9.2% among 290,000; in the data active = inhibition mostly above about 28%, no sharp cut-off; inactive = mostly below about 43%; also: 0% is about no effect
NS1 function inh: influenza NS1 inhibition | Potency, µM (titrated, usually from 46.1 µM), for the others: at the top dose activity, positive = more growth | AID 2326 | hit rate 0.4% among 270,000; calls by dose curve; also: potency is read from the fitted curve at half-maximal effect; actives are rising curves; nearly all actives have a fitted effect of over 50% in size
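OD600 was taken as the measure of yeast growth restored by compound in an NS1-expressing S. cerevisiae strain. Cells had been washed out of glucose medium and diluted 1:100 into galactose -URA medium, pH 6.0.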
Pf growth 96h: inhibits malaria parasite growth, 96 h | hit rate 6.9% among 320,000 | Potency, µM (highest dose often 28.7 µM), for inactives: at the top dose activity change, negative = inhibition, hits mostly inhibitors | P. falciparum luciferase reporter growth, 96 h; also: potency is read from the fitted curve at half-maximal effect; % is scaled to controls: 0 for no effect and ±100 for the full control effect
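Two parasite generations (96 h, 37 C, 5% CO2) of compound exposure in infected erythrocytes (0.05% parasitemia, 2% hematocrit). Luciferase-reporter P. falciparum; decreased luminescence indicates inhibited growth, aimed at apicoplast-acting delayed death.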
Cycloheximide cs: counter-screen hit for Shiga toxin inhibitors, cycloheximide | max response, % | cell reporter, cycloheximide protein synthesis inhibition counterscreen | AID 2314 | hit rate 12% among 300,000; in the data active = max response mostly above about 13%, no sharp cut-off; inactive = mostly below about 14%; also: read at 38.3 µM for the half of the compounds with a filed dose; 0% is about no effect
Pf growth 48h: P. falciparum growth inhibition at 48 hours (one generation); Potency, µM (highest dose often 28.7 µM), for inactives: top-dose activity change, negative = inhibition, actives largely listed as inhibitors; P. falciparum luciferase growth in erythrocytes, 48 h; AID 504832; hit rate 5.9% among 310,000; also: potency is read from the fitted curve at half-maximal effect; % is scaled to controls: 0 for no effect and ±100 for the full control effect
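Luciferase-expressing P. falciparum in infected erythrocytes (2% hematocrit, 0.1% parasitemia final) in RPMI 1640/0.5% Albumax were exposed to compound for 48 hours at 37 C, 5% CO2; growth read as luminescence.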
Active calls of the source: *; ? = inconclusive; . = no result shown; ! = not confirmed by another sample; [ ] = dose if it differs, or a comment. A selection: hits, their analogues and other compounds. The true share with any hit is near 21%. Unless noted, calls follow the shape of the dose curve; as a rule, active = well fitted inhibition curve with a large enough effect; inconclusive = small, poorly fitted or top-dose-only effect, or another doubt; inactive = no such curve, though single readings can be large or run the other way.

SMILES	SARS PLpro yeast	Shiga toxin inh	NS1 function inh	Pf growth 96h	Cycloheximide cs	Pf growth 48h
Cc1cc(/C=C2/NC(=O)NC2=O)c(C)n1-c1ccccn1	-17%	19	1%	9.3µM*	19*	10%
C=CCSC1=N/C(=C\c2ccc3c(c2)OCO3)C(=O)S1	-3%	-1	-9%	0.41µM*	-3	-2%
O=C(c1nc2ccc(Cl)cn2c1CNCCc1cnccn1)N1CCCCCCC1	-4%	18	2%	45%	-6	41%
CC(C)c1ccc(/C=N/Nc2cc(N3CCOCC3)nc(N3CCOCC3)n2)cc1	-3%	-7	9%	-8%	-3	?
Oc1c(CN2CCN(c3ccccc3)CC2)cc(Br)c2cccnc12	?	17	-38%	?	-2	1.9µM*
CCCn1cc(SCC(=O)Nc2ccc3c(c2)OCO3)c2ccccc21	-16%	17	-10%	10µM*	-1	?
CCC(C(=O)NCc1ccco1)N(C(=O)CNS(=O)(=O)c1ccc(C)cc1)c1ccccc1OC (stereo not given)	1%	-20	1%	21%	-2	4.1µM*
COCCCNC(=S)N1CCN(c2ccc([N+](=O)[O-])cc2)CC1	12%	-7	8%	-26%	-5	6.6µM*
CN(C)c1cccc(C(=O)OCC(=O)NC(=O)NCc2ccccc2)c1	-4%	.	.	.	.	.
CC1CCc2c(sc3nc(C(C)(C)C)nc(N4CCN(C(=O)CCl)CC4)c23)C1 (stereo not given)	-8%	46*	-89%	6.6µM*	20*	-56%
CCOc1nc(NCCO)nc(Nc2cc(Cl)ccc2OC)n1	0%	-5	2%	1%	-2	?
O=C(NCC1CCCO1)C1CC(=O)N(c2ccc(Cl)cc2)C1 (stereo not given)	1%	-7	-1%	-13%	-7	17%
Cc1ccc(F)cc1NC(=O)C1C2CCC(O2)C1C(=O)O (stereo not given)	1%	-4	7%	1%	0	?
CCOC(=O)c1ccc(NC(=O)CSc2nnc(-c3cccs3)n2C)cc1	-4%	-18	5%	3.3µM*	-3	?
N#CC1=C2N=C(N)c3ccccc3N2C2=C(C(=O)CCC2)C1c1ccccc1F (stereo not given)	5%	-10	-7%	?	0	-34%
O=C1NC(=O)[C@@H]2C3c4ccccc4C=CN3[C@H](C(=O)c3cccs3)[C@H]12 (stereo not given in full)	-6%	69	-26%	?	31*	28%
CCOC(=O)C1(Cc2ccc(OC)cc2)CCN(S(C)(=O)=O)CC1	0%	50*	2%	2%	47*	27%
COc1ccnc(Nc2ccc(C)c(C)c2)c1C#N	2%	15	7%	8%	4	7%
COc1cccc(Oc2nccc(N(C)C)c2C#N)c1	-3%	39*	-2%	81%	15*	108%
S=C(Nc1ccc(Nc2ccccc2)cc1)NC1CCCCCC1	-3%	-9	-4%	-7%	-2	-18%
Cc1ccc(C)c(NC(=O)C(c2ccccc2)N2CCOCC2)c1 (stereo not given)	1%	33	-4%	17%	7	27%
CCCC(=O)N1CCN(c2nc3ccc(CC)cc3s2)CC1	-2%	134*	-19%	?	36*	?
O=C(O)C(C(O)c1ccc([N+](=O)[O-])cc1)[n+]1ccccc1 (stereo not given)	0%	.	.	?	.	?
O=c1[nH]c2ccc(S(=O)(=O)Nc3ccc(Cl)cc3)cc2[nH]1	-5%	-7	-56%	?	1	10%
Brc1ccc(-c2ccc(/C=N/Nc3nncc(-c4ccccc4)n3)o2)cc1	1%	-9	5%	-2%	-1	.
SMILES	SARS PLpro yeast	Shiga toxin inh	NS1 function inh	Pf growth 96h	Cycloheximide cs	Pf growth 48h
Cc1ccnc(NC(=O)Nc2ccc(F)cc2)c1	-1%	69*	-10%	39%	35*	195%
Cc1cccn2cc(CCNC(=O)Cc3cccs3)nc12	1%	11	-3%	-17%	0	10%
COc1cccc(-c2c(C(=O)N/N=C(\C)c3cccs3)nnn2-c2nonc2N)c1	-1%	-9	?	-11%	-2	-20%
CCOc1ccccc1C(=O)OCC(=O)Nc1ccc(OC(F)F)cc1	-12%	42	-22%	.	17*	34%
CCOC(=O)C(=CNc1cc(C(F)(F)F)ccc1N1CCOCC1)C(=O)OCC	1%	-3	6%	?	-2	4.1µM*
NNC(=O)COc1ccc2oc3c(c2c1)CCCC3	-12%	-3	25%	-18%	1	10%
C/C(=N\NC(=O)c1nnn(-c2nonc2N)c1-c1cccs1)c1ccc(C)cc1	5%	10	-3%	-22%	-3	-4%
C/C=C1/C[C@@H](C)[C@](O)(CO)C(=O)OCC2=CCN3CC[C@@H](OC1=O)C23 (stereo not given in full)	.	-4	.	.	13	.
Cc1ccc(S(=O)(=O)c2nc(NN(C)C)sc2Cl)cc1	0%	12	.	2%	-2	-10%
C[C@@H](C(=O)Nc1ccc2ccccc2c1)[C@H]1C[C@]1(C)[C@H](NC(=O)OCc1ccccc1)c1ccccc1	?	51*	?	10µM*	19*	?
CCN(CCO)C(=O)CC1C(=O)NCCN1Cc1c(F)cccc1Cl (stereo not given)	0%	1	-1%	?	-1	30%
Cc1ccc(C(=O)N[C@H](C(=O)OCC(=O)NC2CCS(=O)(=O)C2)C(C)C)cc1 (stereo not given in full)	6%	-8	12%	35%	-1	17%
O=C(Cc1cccs1)N/N=C/C(Br)=C/c1ccccc1	-3%	77*	-3%	15%	51*	126%
CS(=O)(=O)c1ccc([C@@H](O)[C@@H](CO)NC(=O)C(Cl)Cl)cc1	.	.	.	4.7µM*	.	?
O=C1C2=C(Nc3ccccc3SC2c2ccco2)c2ccccc21 (stereo not given)	-14%	78*	-55%	6%	33*	0.33µM*
CCOc1ccc(CCNC(=O)Cn2ccc3ccccc3c2=O)cc1OCC	2%	25	2%	?	-2	-14%
CC1CCC(NC(=O)Cn2c(=O)oc3ccccc32)CC1 (stereo not given)	-3%	-8	13%	?	29	-1%
CCN1CCN(C(=S)Nc2ccc([N+](=O)[O-])cc2)CC1	-4%	17	5%	12%	21*	19%
S=C(NCCC1=CCCCC1)Nc1ccc(Cl)cc1	2%	63*	9%	?	44*	-1%
O=[N+]([O-])c1cccc(-c2c(-c3ccccc3)ncc3ccc(F)cc23)c1	-4%	.	.	4.7µM*	.	-8%
O=c1c(Cc2ccccc2)c(O)ccn1C1CCCCCCC1	-1%	20	0%	-42%[5.75 µM]	-2	?
CN(C)S(=O)(=O)c1cccc(-c2nnc(SCC(=O)NCCCCCC(=O)O)n2-c2ccc(F)cc2)c1	-1%	32*	.	38%[5.75 µM]	14	19%
Cc1c(NC(=O)c2cccnc2C(=O)O)cccc1C(=O)O	6%	-7	-10%	6%	-2	6%

Bioassay records from PubChem.
